# Assay results reported in PubChem BioAssay.
# For some of these results: Potency and affinity values are given separately. Activity calls are given as the source filed them.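 How the source made its calls, unless noted: active means primary screen inhibitor hit that blocks the TRPC4 channel at some tested dose, yielding a dose curve; inactive means the rest.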
# Tests used:
# [1] = system: TRPC4 beta (transient receptor potential cation channel C4), mouse; assay: activators of mouse TRPC4 channel, confirmation, cell-based, Fluo4 calcium, HEK293 TRPC4beta/mu-opioid, duplicates, 10 µM (AID 2426;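 active means fluorescence ratio normalized to control raised more than 50% in primary screen plus both repeat runs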); settings: Fluo4 calcium fluorescence, at 10 µM; hits give high values
# [2] = system: transient receptor potential cation channel C4 beta (TRPC4), mouse; assay: activators of mouse TRPC4 channel, confirmation, cell-based, second round, Fluo4, HEK293 TRPC4beta/mu-opioid, 1 µM (AID 2461;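 active means primary screen active and over 50% activation in each of two duplicate runs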); settings: Fluo4 calcium fluorescence, at 1 µM; hits give high values
# [3] = system: TRPC4 (transient receptor potential cation channel C4 beta), mouse; assay: positive allosteric modulators of mouse TRPC4, confirmation, cell-based, second round, Fluo-4, HEK293 TRPC4beta/mu-opioid, 1 µM (AID 2554;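 active means primary screen hit whose fluorescence ratio, in both repeats, exceeds the weak agonist control mean by 3 SD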); settings: DAMGO EC20, Fluo-4 calcium flux, at 1 µM; hits give high values
# [4] = system: TRPC4 beta (transient receptor potential cation channel C4), mouse; assay: positive allosteric modulators of mouse TRPC4, confirmation, cell-based, Fluo-4, HEK293 TRPC4beta/mu-opioid (AID 2555;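 active means primary screen hit whose calcium fluorescence ratio, in both repeats, exceeds the weak agonist control mean by 3 SD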); settings: DAMGO EC20, Fluo-4 calcium flux, at 10 µM; hits give high values
# [5] = target: Short transient receptor potential channel 4 (Mus musculus) (UniProt Q9QUQ5); assay: inhibitors of mouse TRPC4 channel, confirmation, cell-based, Fluo4, HEK293 TRPC4beta/mu-opioid (AID 2636;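 active means calcium signal cut by more than 3 SD below the full-agonist control yet still positive, in both repeats and the earlier primary screen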); settings: DAMGO, Fluo4 calcium flux, at 10 µM; hits give high values
# [6] = target: Short transient receptor potential channel 4 (Mus musculus) (UniProt Q9QUQ5); assay: inhibitors of mouse TRPC4 channel, confirmation, cell-based, second round, Fluo4, HEK293 TRPC4beta/mu-opioid, 1 µM (AID 2637;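 active means calcium signal ratio cut to more than 3 SD under the fully stimulated control mean yet still positive, in both repeats and the primary screen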;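 on inhibition: percent of integrated ratio relative to wells lacking test compound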); settings: Fluo4 calcium flux, DAMGO, at 1 µM; hits give high values
# [7] = target: Short transient receptor potential channel 4 (Mus musculus) (UniProt Q9QUQ5); assay: mouse TRPC4 channel activators, dose response, cell-based, HEK293 TRPC4/mu-opioid, Fluo-4 calcium (AID 434937;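 active means primary screen activator hit with a dose response curve and TRPC4 channel activation at any tested dose; inactive means no activation, no dose response, or not a primary hit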)
# [8] = target: Short transient receptor potential channel 4 (Mus musculus) (UniProt Q9QUQ5); assay: TRPC4 positive allosteric modulators, dose response, cell-based, HEK293 TRPC4/mu-opioid, Fluo-4 calcium, EC20 DAMGO (AID 434941;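 active means earlier screen potentiator hit that boosts the TRPC4 ion channel at some dose, with a dose response; inactive means no potentiation, no dose response, or not a prior hit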;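 further: calcium entry triggered by an EC20 dose of DAMGO at the co-expressed mu-opioid receptor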)
# [9] = target: Short transient receptor potential channel 4 (Mus musculus) (UniProt Q9QUQ5); assay: mouse TRPC4 channel inhibitors, dose response, cell-based, HEK293 TRPC4/mu-opioid, Fluo-4 calcium (AID 434942)
# [10] = target: Short transient receptor potential channel 6 (Mus musculus) (UniProt Q61143); assay: inhibition of mouse TRPC6 channel, confirmation, selectivity assay for TRPC4 inhibitor project, cell-based, HEK293, membrane potential dye, duplicate (AID 434948;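 active means active in primary screen and both duplicates, each dropping signal beyond three positive-control SD with fluorescence still positive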); settings: HEK293 TRPC6, membrane potential dye fluorescence, at 10 µM, stimulated with maximal-effect acetylcholine; hits give high values
# [11] = target: Short transient receptor potential channel 6 (Mus musculus) (UniProt Q61143); assay: activation of mouse TRPC6 channel, confirmation, selectivity assay for TRPC4 activator project, cell-based, HEK293, membrane potential dye, duplicate (AID 434950;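 active means membrane potential signal rise above negative control mean plus 3 SD in both duplicates, also active in the earlier TRPC4 screen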); settings: HEK293 TRPC6, membrane potential fluorescence, at 10 µM; hits give high values
# [12] = target: Short transient receptor potential channel 6 (Mus musculus) (UniProt Q61143); assay: TRPC6 potentiation by TRPC4 potentiator hits, confirmation, selectivity assay for TRPC4 potentiator project, HEK293 cells, membrane potential dye, duplicate (AID 434952;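 active means compound raising the membrane signal above positive-control mean plus 3 SD in both repeats, and a primary screen hit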); settings: HEK293 TRPC6, membrane potential dye fluorescence, at 10 µM, maximal acetylcholine added after compound; hits give high values
# [13] = target: Short transient receptor potential channel 4 (Mus musculus) (UniProt Q9QUQ5); assay: calcium flux activators in TRPC4/5HT1a cells, counter-screen for TRPC4 activator project, cell-based, second counter screen, HEK293 TRPC4/5HT1a, Fluo-4 (AID 434977;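 active means calcium signal rise above buffer-control mean plus 5 SD in both duplicates, and also a hit in the primary screen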); settings: Fluo-4 calcium flux, at 10 µM; hits give high values
# [14] = calcium flux inhibitors in TRPC4/5HT1a cells, confirmation, counter-screen for TRPC4 inhibitor project, cell-based, second counter screen, HEK293 TRPC4/5HT1a, Fluo-4 (AID 434978;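 active means primary screen active whose calcium signal fell more than 3 SD beyond the full-serotonin control mean in both duplicate plates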;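 on outcome: serotonin given first at submaximal then at maximal dose after compound preincubation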); settings: Fluo-4 calcium flux, at 10 µM, serotonin added to trigger calcium flux; hits give high values
# [15] = system: TRPC4 (mouse), co-expressed with 5HT1a in HEK293; assay: calcium flux potentiators in TRPC4/5HT1a cells, confirmation, counter-screen for TRPC4 potentiator project, cell-based, second counter screen, HEK293 TRPC4/5HT1a, Fluo-4 (AID 434979;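 active means signal rise over 3 SD above mean of control wells given weak agonist, in both repeats and first screen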); settings: Fluo-4 calcium flux, at 10 µM, serotonin added at its EC20 dose; hits give high values
# [16] = calcium flux activation in mu-opioid HEK293 cells, confirmation, counter-screen for TRPC4 activator project, cell-based, HEK293 mu-opioid receptor line (AID 449723;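 active means hit in primary screen, with calcium signal over 5 SD above buffer well mean in both duplicates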;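 further: counter screen cells carry the mu-opioid receptor alone and lack TRPC4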); settings: Fluo-4 calcium fluorescence, at 10 µM; hits give high values
# [17] = calcium flux enhancement in mu-opioid HEK293 cells, confirmation, counter-screen for TRPC4 allosteric potentiator project, cell-based, HEK293 mu-opioid receptor line (AID 449724;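 active means calcium signal rise more than 3 SD above the low-dose agonist control mean, in both duplicate plates and the primary screen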); settings: Fluo-4 calcium flux, at 10 µM, compound added before EC20 DAMGO stimulus; hits give high values
# Chain of Short transient receptor potential channel 4 (Mus musculus) (Q9QUQ5 whole entry, looked up): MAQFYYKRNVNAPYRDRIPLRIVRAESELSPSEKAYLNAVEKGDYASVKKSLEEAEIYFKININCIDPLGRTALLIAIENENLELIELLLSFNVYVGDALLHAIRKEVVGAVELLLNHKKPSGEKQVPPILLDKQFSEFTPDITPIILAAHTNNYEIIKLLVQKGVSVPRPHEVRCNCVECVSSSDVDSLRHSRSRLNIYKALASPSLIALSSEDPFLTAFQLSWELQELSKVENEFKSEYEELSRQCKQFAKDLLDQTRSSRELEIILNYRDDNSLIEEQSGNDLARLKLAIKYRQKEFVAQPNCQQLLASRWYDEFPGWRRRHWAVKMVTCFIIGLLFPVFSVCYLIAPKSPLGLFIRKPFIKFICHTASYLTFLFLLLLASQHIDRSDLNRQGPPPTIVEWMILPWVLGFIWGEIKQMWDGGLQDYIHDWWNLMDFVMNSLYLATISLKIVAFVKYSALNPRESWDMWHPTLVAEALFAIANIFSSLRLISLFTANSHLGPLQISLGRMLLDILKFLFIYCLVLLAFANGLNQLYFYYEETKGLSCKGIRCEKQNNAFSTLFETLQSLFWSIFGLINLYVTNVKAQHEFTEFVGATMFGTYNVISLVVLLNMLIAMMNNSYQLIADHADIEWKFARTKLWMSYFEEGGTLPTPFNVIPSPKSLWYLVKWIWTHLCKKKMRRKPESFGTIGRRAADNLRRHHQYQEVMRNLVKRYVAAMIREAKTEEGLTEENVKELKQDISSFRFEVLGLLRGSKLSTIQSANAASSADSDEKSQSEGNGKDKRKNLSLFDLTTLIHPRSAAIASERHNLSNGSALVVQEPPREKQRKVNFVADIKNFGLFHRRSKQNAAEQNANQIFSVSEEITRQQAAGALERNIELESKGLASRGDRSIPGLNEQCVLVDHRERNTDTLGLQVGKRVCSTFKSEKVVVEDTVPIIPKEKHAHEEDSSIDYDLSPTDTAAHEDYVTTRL
# Chain of Short transient receptor potential channel 6 (Mus musculus) (Q61143 whole entry, looked up): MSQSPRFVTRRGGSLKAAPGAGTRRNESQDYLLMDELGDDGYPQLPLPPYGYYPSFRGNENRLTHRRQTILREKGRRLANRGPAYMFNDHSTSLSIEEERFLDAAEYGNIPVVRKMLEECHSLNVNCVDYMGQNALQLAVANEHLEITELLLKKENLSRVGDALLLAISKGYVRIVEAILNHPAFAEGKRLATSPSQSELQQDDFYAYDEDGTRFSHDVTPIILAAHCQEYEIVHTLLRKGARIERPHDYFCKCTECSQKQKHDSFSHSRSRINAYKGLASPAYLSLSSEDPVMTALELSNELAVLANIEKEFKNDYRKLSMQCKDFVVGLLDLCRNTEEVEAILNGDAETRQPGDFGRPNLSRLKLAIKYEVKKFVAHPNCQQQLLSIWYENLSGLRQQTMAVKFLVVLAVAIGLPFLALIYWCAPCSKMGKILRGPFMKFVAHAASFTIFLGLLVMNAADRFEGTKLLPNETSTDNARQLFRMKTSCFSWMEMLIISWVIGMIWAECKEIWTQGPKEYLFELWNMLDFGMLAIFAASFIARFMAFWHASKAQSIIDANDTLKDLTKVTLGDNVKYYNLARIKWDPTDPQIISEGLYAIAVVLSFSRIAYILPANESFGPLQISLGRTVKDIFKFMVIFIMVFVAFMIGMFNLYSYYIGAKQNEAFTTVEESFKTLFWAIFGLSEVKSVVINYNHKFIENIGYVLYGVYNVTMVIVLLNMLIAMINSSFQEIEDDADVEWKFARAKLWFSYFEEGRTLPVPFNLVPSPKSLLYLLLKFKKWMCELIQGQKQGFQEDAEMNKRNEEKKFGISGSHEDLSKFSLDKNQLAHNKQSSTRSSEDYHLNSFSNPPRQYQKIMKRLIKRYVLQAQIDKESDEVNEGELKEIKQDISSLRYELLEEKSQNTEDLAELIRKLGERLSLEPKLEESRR
compound,measurement,setting,value
CN(C)CCCNC(=O)/C=C/c1ccc(OCc2c(F)cccc2Cl)cc1,outcome,[1],inactive
same,outcome,[2],inactive
same,outcome,[3],inactive
same,outcome,[4],inactive
same,outcome,[5],inactive
same,outcome,[6],inactive
same,outcome,[7],inactive
same,outcome,[8],inactive
same,outcome,[9],inactive
same,outcome,[10],inactive
same,outcome,[11],inactive
same,outcome,[12],inactive
same,outcome,[13],inactive
same,outcome,[14],inactive
same,potentiation,[15],16.2% (active)
same,outcome,[16],inactive
same,outcome,[17],inactive
Cc1ccc(C)c(OCCCCN2CCNCC2)c1C,outcome,[1],inactive
same,outcome,[2],inactive
same,outcome,[3],inactive
same,potentiation,[4],9% (active)
same,outcome,[5],inactive
same,outcome,[6],inactive
same,outcome,[7],inactive
same,outcome,[8],inactive
same,outcome,[9],inactive
same,outcome,[10],inactive
same,outcome,[11],inactive
same,outcome,[12],inactive
same,outcome,[13],inactive
same,outcome,[14],inactive
same,potentiation,[15],29.4% (active)
same,outcome,[16],inactive
same,outcome,[17],inactive
O=C(NCCCN1CCOCC1)C1CCN(S(=O)(=O)c2c(Cl)cccc2Cl)CC1,outcome,[1],inactive
same,outcome,[2],inactive
same,outcome,[3],inactive
same,outcome,[4],inactive
same,outcome,[5],inactive
same,outcome,[6],inactive
same,outcome,[7],inactive
same,outcome,[8],inactive
same,outcome,[9],inactive
same,outcome,[10],inactive
same,outcome,[11],inactive
same,outcome,[12],inactive
same,outcome,[13],inactive
same,outcome,[14],inactive
same,outcome,[15],inactive
same,outcome,[16],inactive
same,outcome,[17],inactive
O=C(C[n+]1cc(-c2ccc(Br)cc2)n2c1CCCCC2)c1ccccc1,outcome,[1],inactive
same,outcome,[2],inactive
same,outcome,[3],inactive
same,outcome,[4],inactive
same,outcome,[5],inactive
same,outcome,[6],inactive
same,outcome,[7],inactive
same,outcome,[8],inactive
same,outcome,[9],inactive
same,outcome,[10],inactive
same,outcome,[11],inactive
same,outcome,[12],inactive
same,outcome,[13],inactive
same,outcome,[14],inactive
same,outcome,[15],inactive
same,outcome,[16],inactive
same,outcome,[17],inactive
CN1CCN(Cc2nc3ccccc3n2C)CC1CCO (stereo not drawn),outcome,[1],inactive
same,outcome,[2],inactive
same,outcome,[3],inactive
same,outcome,[4],inactive
same,outcome,[5],inactive
same,outcome,[6],inactive
same,outcome,[7],inactive
same,outcome,[8],inactive
same,outcome,[9],inactive
same,outcome,[10],inactive
same,outcome,[11],inactive
same,outcome,[12],inactive
same,outcome,[13],inactive
same,outcome,[14],inactive
same,potentiation,[15],9.01% (active)
same,outcome,[16],inactive
same,outcome,[17],inactive
COc1ccccc1N(C(=O)c1snc(C(N)=O)c1N)C(C(=O)NCc1ccccc1)c1ccc(O)cc1 (stereo not drawn),outcome,[1],inactive
same,outcome,[2],inactive
same,outcome,[3],inactive
same,outcome,[4],inactive
same,inhibition,[5],91% (active)
same,inhibition,[6],51% (active)
same,outcome,[7],inactive
same,outcome,[8],inactive
same,outcome,[9],inactive
same,outcome,[10],inactive
same,outcome,[11],inactive
same,outcome,[12],inactive
same,outcome,[13],inactive
same,inhibition,[14],26.4% (active)
same,outcome,[15],inactive
same,outcome,[16],inactive
same,outcome,[17],inactive
COc1ccc(CCn2c(N)c(C#N)c3nc4ccccc4nc32)cc1OC,outcome,[1],inactive
same,outcome,[2],inactive
same,outcome,[3],inactive
same,outcome,[4],inactive
same,outcome,[5],inactive
same,outcome,[6],inactive
same,outcome,[7],inactive
same,outcome,[8],inactive
same,outcome,[9],inactive
same,outcome,[10],inactive
same,outcome,[11],inactive
same,outcome,[12],inactive
same,outcome,[13],inactive
same,outcome,[14],inactive
same,outcome,[15],inactive
same,outcome,[16],inactive
same,outcome,[17],inactive
O=C1CCSc2ccc(Cl)cc2N1Cc1ccc(Cl)cc1,outcome,[1],inactive
same,outcome,[2],inactive
same,outcome,[3],inactive
same,outcome,[4],inactive
same,outcome,[5],inactive
same,outcome,[6],inactive
same,outcome,[7],inactive
same,outcome,[8],inactive
same,outcome,[9],inactive
same,outcome,[10],inactive
same,outcome,[11],inactive
same,outcome,[12],inactive
same,outcome,[13],inactive
same,outcome,[14],inactive
same,outcome,[15],inactive
same,outcome,[16],inactive
same,outcome,[17],inactive
CN(CC(=O)Nc1ccc(F)cc1)C(=O)COC(=O)c1ccccc1,outcome,[1],inactive
same,outcome,[2],inactive
same,potentiation,[3],27% (active)
same,potentiation,[4],25% (active)
same,outcome,[5],inactive
same,outcome,[6],inactive
same,outcome,[7],inactive
same,outcome,[8],inactive
same,outcome,[9],inactive
same,outcome,[10],inactive
same,outcome,[11],inactive
same,outcome,[12],inactive
same,outcome,[13],inactive
same,outcome,[14],inactive
same,potentiation,[15],23.8% (active)
same,outcome,[16],inactive
same,outcome,[17],inactive
CC(C)c1nc2ccc(Br)cn2c1NC1CCCC1,outcome,[1],inactive
same,outcome,[2],inactive
same,outcome,[3],inactive
same,outcome,[4],inactive
same,outcome,[5],inactive
same,outcome,[6],inactive
same,outcome,[7],inactive
same,outcome,[8],inactive
same,outcome,[9],inactive
same,outcome,[10],inactive
same,outcome,[11],inactive
same,outcome,[12],inactive
same,outcome,[13],inactive
same,outcome,[14],inactive
same,outcome,[15],inactive
same,outcome,[16],inactive
same,outcome,[17],inactive
COc1cccc(N(C(=O)c2snc(C(N)=O)c2N)C(C(=O)NCC2CCCO2)c2ccc3ncccc3c2)c1 (stereo not drawn),outcome,[1],inactive
same,outcome,[2],inactive
same,outcome,[3],inactive
same,outcome,[4],inactive
same,inhibition,[5],76% (active)
same,outcome,[6],inactive
same,outcome,[7],inactive
same,outcome,[8],inactive
same,outcome,[9],inactive
same,outcome,[10],inactive
same,outcome,[11],inactive
same,outcome,[12],inactive
same,outcome,[13],inactive
same,outcome,[14],inactive
same,outcome,[15],inactive
same,outcome,[16],inactive
same,outcome,[17],inactive
Cc1ccc2oc(C(=O)N3CCC(O)(c4ccccc4)CC3)c(C)c2c1,outcome,[1],inactive
same,outcome,[2],inactive
same,outcome,[3],inactive
same,potentiation,[4],11% (active)
same,outcome,[5],inactive
same,outcome,[6],inactive
same,outcome,[7],inactive
same,outcome,[8],inactive
same,outcome,[9],inactive
same,outcome,[10],inactive
same,outcome,[11],inactive
same,outcome,[12],inactive
same,outcome,[13],inactive
same,outcome,[14],inactive
same,potentiation,[15],27.2% (active)
same,outcome,[16],inactive
same,outcome,[17],inactive
Cc1ccc(C2N(c3cccc(Cl)c3)C(=O)C3CCCN32)o1 (stereo not drawn),outcome,[1],inactive
same,outcome,[2],inactive
same,potentiation,[3],19% (active)
same,potentiation,[4],16% (active)
same,outcome,[5],inactive
same,outcome,[6],inactive
same,outcome,[7],inactive
same,outcome,[8],inactive
same,outcome,[9],inactive
same,outcome,[10],inactive
same,outcome,[11],inactive
same,outcome,[12],inactive
same,outcome,[13],inactive
same,outcome,[14],inactive
same,potentiation,[15],13.4% (active)
same,outcome,[16],inactive
same,outcome,[17],inactive
CC1(C)CC(=O)C(C=NCCN2CCN(C3CC(=O)N(c4cccc(Br)c4)C3=O)CC2)=C(O)C1 (stereo not drawn),outcome,[1],inactive
same,outcome,[2],inactive
same,potentiation,[3],12% (active)
same,outcome,[4],inactive
same,outcome,[5],inactive
same,outcome,[6],inactive
same,outcome,[7],inactive
same,outcome,[8],inactive
same,outcome,[9],inactive
same,outcome,[10],inactive
same,outcome,[11],inactive
same,outcome,[12],inactive
same,outcome,[13],inactive
same,outcome,[14],inactive
same,potentiation,[15],16.8% (active)
same,outcome,[16],inactive
same,outcome,[17],inactive
